Screening data from PubChem BioAssay.
KCNQ2 enhance – KCNQ2 (rat) channel potentiation | AID 2239 | CHO-K1 KCNQ2, FluxOR thallium flux fluorescence; stronger effect = higher value | actives 0.54% (n = 310,000) | O88943 | B-score at 10 µM;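 active = fluorescence ratio B-score at least 3 SD of library B-scores, with initial fluorescence B-score within 3 of them, cut at about 5.3 in these data; same plate scores as AID 2156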;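 note: B-score of peak minus minimum over baseline fluorescence ratio after K+ and Tl+ stimulus; positive B-score means potentiation of KCNQ2 with more thallium influx and brighter signal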
KCNQ2 block – KCNQ2 (rat) channel inhibition; O88943; actives 1.1% (n = 310,000); CHO-K1 KCNQ2, FluxOR thallium flux, 20 min; stronger effect = lower value; B-score at 10 µM; AID 2156;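 active = fluorescence ratio B-score at most minus 3 library SDs, with starting brightness B-score within 2 library SDs, cut at about -5.5 in these data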
Kir21 conf inh – confirmation of mouse Kir2.1 potassium channel inhibitors; shares compounds with KCNQ2 enhance; Kir2.1-expressing cells, FluxOR thallium flux fluorescence; stronger effect = lower value; Tl flux remaining, % of negative control (stronger effect = lower value), % at 10 µM; actives 41% (n = 2,300); AID 2032;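 active = Primary-screen hit whose thallium flux fell at least 3 control SD below untreated wells in both duplicates, with normal baseline fluorescence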;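 note: 0% = blank wells without stimulus and 100% = stimulated no-compound controls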
HEK293 ctr – counter-screen for Kir2.1 inhibitors: effect in parental HEK293 cells; shares compounds with KCNQ2 enhance; FluxOR thallium flux fluorescence; 0% = unstimulated blank wells; FluxOR signal as % of negative control (100 = no effect), % at 10 µM; actives 19% (n = 2,300); AID 2105;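 active = dye signal at least 3 control SD above or below untreated wells in both duplicates, raw fluorescence within 3, either direction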;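 note: percent is based on the flux ratio of peak minus minimum fluorescence over baseline F0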
CHO-K1 Tl ctr – parental CHO-K1 activity in KCNQ2 potentiator counter-screen. shares compounds with KCNQ2 enhance. parental CHO-K1 cells, FluxOR thallium flux fluorescence; zero = vehicle mean+3SD, 100% = vehicle-minus-blank window. activity increase over 3SD of controls, % at 10 µM. actives 43% (n = 1,200). AID 2282;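 active = signal rise of at least 3 SD above the untreated control mean, in both duplicate wells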;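 note: counter screen of KCNQ2 potentiator hits so any rise reflects channel-independent effects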
KCNQ1 sel pot – tests whether KCNQ2 potentiators also act on human KCNQ1; shares compounds with KCNQ2 enhance; CHO KCNQ1 stable, FluxOR thallium flux fluorescence; beyond 3SD, as % of vehicle-control signal; activation over 3SD threshold, % at 10 µM; actives 28% (n = 1,200);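 active = fluorescence ratio rise of at least 3 SD of vehicle wells above their mean, in both replicate wells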;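 note: 0% = vehicle mean plus 3 SD and 100% = vehicle minus unstimulated blank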
Target sequence (P51787 whole entry, looked up): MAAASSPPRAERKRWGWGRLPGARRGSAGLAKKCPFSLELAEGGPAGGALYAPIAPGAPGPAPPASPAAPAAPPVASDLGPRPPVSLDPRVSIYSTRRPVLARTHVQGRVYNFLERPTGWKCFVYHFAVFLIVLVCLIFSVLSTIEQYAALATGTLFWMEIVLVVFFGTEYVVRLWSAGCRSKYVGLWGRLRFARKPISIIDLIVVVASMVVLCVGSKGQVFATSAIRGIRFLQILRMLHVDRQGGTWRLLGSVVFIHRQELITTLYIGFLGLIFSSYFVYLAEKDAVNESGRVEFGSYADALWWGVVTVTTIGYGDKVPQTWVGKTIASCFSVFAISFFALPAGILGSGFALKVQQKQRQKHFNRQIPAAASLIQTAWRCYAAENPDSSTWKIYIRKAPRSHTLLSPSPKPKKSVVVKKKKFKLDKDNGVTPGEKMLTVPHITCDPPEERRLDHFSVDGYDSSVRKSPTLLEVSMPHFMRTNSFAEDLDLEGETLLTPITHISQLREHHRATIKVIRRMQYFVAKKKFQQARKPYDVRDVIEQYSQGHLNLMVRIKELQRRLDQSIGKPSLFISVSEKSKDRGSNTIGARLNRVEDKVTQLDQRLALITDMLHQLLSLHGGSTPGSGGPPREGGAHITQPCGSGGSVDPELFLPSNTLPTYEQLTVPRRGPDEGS
KCNQ2 pot confirm – rat KCNQ2 channel potentiator confirmation; AID 2287; potentiation, less the hit threshold, % at 10 µM; actives 68% (n = 1,200); CHO-KCNQ2 cells, FluxOR thallium flux fluorescence; shares compounds with KCNQ2 enhance;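 active = fluorescence ratio rising 3 SD or more over the vehicle control mean in both replicates, plus primary screen hit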;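 note: peak minus minimum thallium fluorescence divided by baseline after K/Tl stimulus; 0% = vehicle mean plus 3 SD and 100% = vehicle minus unstimulated blank difference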
Kir2-1 sel – tests whether KCNQ2 potentiators also affect mouse Kir2.1 | shares compounds with KCNQ2 enhance | HEK293 Kir2.1, FluxOR thallium flux fluorescence | activity over 3SD threshold, % at 10 µM | actives 2% (n = 1,200) | AID 2345;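 active = fluorescence ratio rise of at least 3 SD above the vehicle-control mean, seen in both replicates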;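 note: 0% = vehicle mean plus 3 SD and 100% = vehicle minus no-stimulus blank window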
KCNQ2 W236L pot – rat KCNQ2 W236L mutant potentiation by KCNQ2 potentiators. shares compounds with KCNQ2 enhance. CHO KCNQ2-W236L, automated patch clamp current. current increase over 3SD of negative controls (%), stronger effect = higher value, % at 25 µM. actives 10% (n = 940). AID 2558;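 active = current increase at least 3 SD of the untreated controls above them in both duplicate recordings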
An asterisk follows results filed as active; i = inactive; · = no result given. An excerpt weighted towards active compounds, which were near 1.6% of everything screened.

SMILES	KCNQ2 enhance	KCNQ2 block	Kir21 conf inh	HEK293 ctr	others
COc1ccc(OC)c(NC(=O)NNC(=O)COc2ccc(-c3ccccc3)cc2)c1	·	i	·	·
CCOC(=O)N1CCN(C(=O)CN(c2ccc(OC)cc2)S(C)(=O)=O)CC1	26.6*	i	i	i	CHO-K1 Tl ctr=15.1*;KCNQ1 sel pot=-11.7;KCNQ2 pot confirm=-24.3;Kir2-1 sel=-36.5
COc1ccc(NC(=O)CC23CC4CC(CC(Br)(C4)C2)C3)c(OC)c1	16.1*	i	i	i	CHO-K1 Tl ctr=-0.6;KCNQ1 sel pot=2.8*;KCNQ2 pot confirm=72.3*;Kir2-1 sel=-29.7;KCNQ2 W236L pot=i
c1ccc(CSc2nnc(-c3ccco3)n2Cc2ccco2)cc1	·	i	·	·
Cc1ccc(C)c(OCc2cc(C(=O)NC3CCOC(C)(C)C3)no2)c1 (centres undefined)	0.01	i	·	·
Cc1ccc(C)c(N2N=C(C(=O)N(CC(C)C)c3c(N)n(Cc4ccccc4)c(=O)[nH]c3=O)CCC2=O)c1	·	i	·	·
C=CCc1cc(OC)ccc1OCCOCCN1CCc2ccccc2C1	·	i	18.0%*	i
Cc1ccccc1C(=O)c1cccn1CC(=O)NC(C)c1ccccc1 (centres undefined)	2.5	i	·	·
Cc1ccc(Nc2cc(C)nc3ccc(C)cc23)cc1	0.17	i	48.5%*	i
COc1ccc(CN2CCC(C(=O)c3cccc(Cl)c3)CC2)cc1	0.01	i	·	·
CSc1nc(N)c(C(=O)Nc2ccc([N+](=O)[O-])cc2)s1	0.75	i	·	·
CC(C)c1ccc(NC(=O)NCc2cccnc2)cc1	·	i	·	·
C=CCn1c(SCC(=O)Nc2ccc(S(N)(=O)=O)cc2)nnc1-c1cnccn1	·	i	·	·
Cc1ccc(N(CCCCN2C(=O)c3ccccc3C2=O)C(=O)c2ccc(Cl)s2)cc1	·	i	·	·
CC(C)(C)c1ccc(Oc2ccc(N)cn2)cc1	11.9*	i	i	67.5%*	CHO-K1 Tl ctr=64.9*;KCNQ1 sel pot=-19.1;KCNQ2 pot confirm=73.3*;Kir2-1 sel=-34.0;KCNQ2 W236L pot=i
COc1ccc(C2C(C#N)=C(N)N(c3sc4c(c3C#N)CCCC4)C3=C2C(=O)CC(C)(C)C3)cc1 (centres undefined)	·	i	·	·
CC1=C(C(=O)OCC2CCCCC2)C(c2cccc(O)c2)NC(=O)N1 (centres undefined)	17.1*	i	i	i	CHO-K1 Tl ctr=-11.0;KCNQ1 sel pot=-20.9;KCNQ2 pot confirm=58.1*;Kir2-1 sel=-45.2;KCNQ2 W236L pot=34.4%*
CCN(CC)c1ccc(/C=C/c2ccc3ccc(OC)cc3[n+]2CC)cc1	-7.61	-7.61*	i	i
Cc1cccc2cc(C(c3nnnn3Cc3ccccc3)N3CCN(C)CC3)c(=O)[nH]c12 (centres undefined)	·	i	·	·
CCCOc1ccc(OCCOCCN2CCc3ccccc3C2)cc1	0.21	i	60.5%*	i
Cc1cccc(Nc2c3c(nc4ccccc24)CCC3)c1	·	i	31.0%*	i
CC(C)CCN(C(=O)CCCSc1nc2ccccc2[nH]1)c1c(N)n(Cc2ccccc2)c(=O)[nH]c1=O	0.07	i	·	·
Cc1nc2ccc(NC(=O)c3cccc(S(=O)(=O)N(C)c4ccccc4)c3)cc2s1	·	i	·	·
Cc1ccc(S(=O)(=O)NCCSCc2ccccc2)cc1	·	i	63.5%*	i
OC(CNCc1ccccc1)(c1ccc(F)cc1)c1ccc(F)cc1	·	i	38.5%*	i
SMILES	KCNQ2 enhance	KCNQ2 block	Kir21 conf inh	HEK293 ctr	others
Cc1cc(-c2onc(C)c2C(=O)O)no1	0.63	i	·	·
COc1ccccc1NC(=O)Cn1cnc2c(nnn2-c2ccc(C)cc2)c1=O	·	i	·	·
O=C(NCCNc1ccccc1[N+](=O)[O-])c1cc(F)c(F)cc1Cl	·	i	·	·
CSCc1ccc(C(=O)NCC(c2cccs2)N2CCOCC2)cc1 (centres undefined)	·	i	·	·
CCNC1CCS(=O)(=O)C1 (centres undefined)	·	i	·	·
CC(C)Oc1ccc(C(=O)Nc2nnc(C3=COCCO3)o2)cc1	5.34*	i	i	i	CHO-K1 Tl ctr=91.0*;KCNQ1 sel pot=-6.8;KCNQ2 pot confirm=-1.7;Kir2-1 sel=-32.5;KCNQ2 W236L pot=i
CS(=O)(=O)N(CC(=O)Nc1ccccc1Sc1ccccc1)c1cccc(Br)c1	17.5*	i	i	i	CHO-K1 Tl ctr=-8.1;KCNQ1 sel pot=-6.1;KCNQ2 pot confirm=1.7*;Kir2-1 sel=-40.1;KCNQ2 W236L pot=i
C=C1SC(Nc2c(C)cccc2C)=NC12CCCCC2	·	i	·	·
CCCCCc1cc(=O)[nH]c(=S)[nH]1	0.07	i	·	·
CC1CCCC(NC(=O)Cc2ccc(Br)cc2)C1C (centres undefined)	5.55*	i	i	i	CHO-K1 Tl ctr=49.4*;KCNQ1 sel pot=1.4*;KCNQ2 pot confirm=3.0*;Kir2-1 sel=-12.4;KCNQ2 W236L pot=i
COc1ccc(OC)c(NC(=O)Nc2ccc(O)c3ccccc23)c1	·	i	·	·
COc1ccc(C)cc1NC(=O)Nc1ccncc1	·	i	·	·
Cc1nn(C(C)C(=O)NCCCN2CCCCCC2)c(=O)c2cc3sccc3n12 (centres undefined)	·	i	·	·
COc1ccc(-c2ccc(-c3nc4ccc(C)cn4c3NC3CCCCC3)cc2OC)cc1	·	i	·	·
O=C(O)Cc1cc(I)c(Oc2ccc(O)c(I)c2)c(I)c1	9.88*	i	i	i	CHO-K1 Tl ctr=1.9*;KCNQ1 sel pot=19.3*;KCNQ2 pot confirm=112.1*;Kir2-1 sel=-39.0;KCNQ2 W236L pot=i
CCc1nnc(NC(=O)c2nc(S(=O)(=O)Cc3ccc(C)cc3)ncc2Cl)s1	14.6*	i	·	·	CHO-K1 Tl ctr=-21.6;KCNQ1 sel pot=-16.2;KCNQ2 pot confirm=63.1*;Kir2-1 sel=-52.6;KCNQ2 W236L pot=26.3%*
Cc1ccc(C(C)NC(=O)c2ccc3c(c2)OCO3)cc1C (centres undefined)	10.2*	i	i	i	CHO-K1 Tl ctr=-16.9;KCNQ1 sel pot=-2.4;KCNQ2 pot confirm=51.5*;Kir2-1 sel=-31.5;KCNQ2 W236L pot=i
CSCCC(NS(=O)(=O)c1ccccc1F)C(=O)NCc1cccnc1 (centres undefined)	0.89	i	·	·
Cc1ccccc1CSc1nnc(-c2ccco2)n1Cc1ccco1	·	i	50.0%*	i
COc1cccc(CNc2ccc3[nH]c(=O)[nH]c3c2)c1OCc1ccccc1Cl	2.1	i	·	·
CCOC(=O)CSc1nc2c(c(-c3ccc(C)o3)c1C#N)CCCC2	7.21*	i	i	i	CHO-K1 Tl ctr=112.7*;KCNQ1 sel pot=-5.9;KCNQ2 pot confirm=6.3*;Kir2-1 sel=-26.9;KCNQ2 W236L pot=i
CCOc1ccc(N(C(=O)c2snc(C(N)=O)c2N)C(C(=O)NC2CCCC2)c2ccncc2)cc1 (centres undefined)	2.02	i	·	·
O=C(CSc1ccc(F)cc1)Nc1nnc(-c2ccco2)o1	1.79	i	·	·
